Source: PubChem BioAssay

assay: inhibitors of Sendai virus-induced IRF3 signaling, primary screen, TLR/RLR signaling modifier project, cell-based, Sendai virus stimulus, luciferase, 10K MLSCN set (AID 602276); conditions: HEK293 RL24 IRF3 luciferase reporter, at 10 µM, hits give high values;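 active = inhibition at or above 50% at 10 µM; inactive = inhibition below 50%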;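 also: firefly luciferase from ISG56 promoter only with Renilla not read in this screen; 0% = Sendai virus plus DMSO and 100% = medium plus DMSO without virus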

inhibition, inactive:
CCN(CC(=O)NC(=O)NCc1ccco1)Cc1nc2ccccc2c(=O)[nH]1 15.7%
CC(=O)c1nnn(-c2nc(N3CCCC3)nc(N(c3ccccc3)c3ccccc3)n2)c1C 15.9%
CC(NC(=O)c1ccccc1NC(=O)c1ccco1)C(=O)O (stereo unspecified) 23.6%
CCN(CC)S(=O)(=O)c1ccc2oc(C(=O)O)c(C)c2c1 5.96%
CCOc1ccc(N(CC(=O)NCC2CCCO2)S(=O)(=O)c2ccc(OC)c(OC)c2)cc1 (stereo unspecified) 10.6%
O=C(CSc1nnc(-c2cccs2)o1)N1CCOCC1 -8.48%
CCc1c(C)nc(N2CCN(Cc3ccccc3)CC2)[nH]c1=O 17.7%
CCOc1ncccc1C(=O)OCC(=O)Nc1ncc(C(F)(F)F)cc1Cl 22.1%
O=C(NCc1n[nH]c(=S)n1-c1ccc(F)cc1)c1ccco1 12.1%
CCOc1ccccc1N1CCN(c2nc(N)c(C#N)c(CC#N)c2C#N)CC1 20.4%
CCOc1ccc2cc(C#N)c(SCC(=O)N3CCCC3)nc2c1 -13.8%
COC(=O)c1ccc(CSc2nc3ccccc3c(=O)n2Cc2ccco2)o1 6.37%
CCn1c(C(=O)N2CCCC(C(=O)O)C2)cc2sccc21 (stereo unspecified) -2.79%
CCOC(=O)C(CC)(CCC(=O)O)c1csc(N)n1 (stereo unspecified) 13.6%
Cc1c(C(=O)O)oc2ccc(S(=O)(=O)NCc3ccccc3)cc12 -0.0664%
COc1cc(-c2noc(-c3cccc(Cl)c3)n2)cc(OC)c1OC 6.15%
